# Measured values taken from PubChem BioAssay (Tox21).
# Records with an inconclusive call do not appear. Entries that show only a call come without a potency. The source made the active and inactive calls. Unless noted, calls follow the shape of the dose curve; as a rule, active = well fitted curve in the direction sought with a large enough effect in the repeat runs; inconclusive = weak or mixed curves; inactive = no such curve, though single readings can be large; an effect the other way counts as inactive or inconclusive.
# Target: Androgen receptor (Homo sapiens) (UniProt P10275)
# Assay: qHTS assay to identify small molecule agonists of the androgen receptor (AR) signaling pathway (AID 743036; active = well fitted activation curve with a large enough effect in the signal ratio in the repeat runs, with a control signal flat, not every such curve was filed as active; the % refers to the signal ratio)
# Conditions: HEK293 AR-UAS-bla GripTite, beta-lactamase FRET ratio, 16 h; series mostly up to 62.4 µM
# In short: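 Following a 4 h settling period, AR-UAS-bla HEK293 cells were dosed with compounds for 16 h at 37C. A 2 h room-temperature incubation with LiveBLAzer B/G FRET substrate preceded the fluorescence measurement.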
# Potency is read from the fitted curve at half-maximal effect.
# Androgen receptor (Homo sapiens), sequence (P10275 whole entry, looked up): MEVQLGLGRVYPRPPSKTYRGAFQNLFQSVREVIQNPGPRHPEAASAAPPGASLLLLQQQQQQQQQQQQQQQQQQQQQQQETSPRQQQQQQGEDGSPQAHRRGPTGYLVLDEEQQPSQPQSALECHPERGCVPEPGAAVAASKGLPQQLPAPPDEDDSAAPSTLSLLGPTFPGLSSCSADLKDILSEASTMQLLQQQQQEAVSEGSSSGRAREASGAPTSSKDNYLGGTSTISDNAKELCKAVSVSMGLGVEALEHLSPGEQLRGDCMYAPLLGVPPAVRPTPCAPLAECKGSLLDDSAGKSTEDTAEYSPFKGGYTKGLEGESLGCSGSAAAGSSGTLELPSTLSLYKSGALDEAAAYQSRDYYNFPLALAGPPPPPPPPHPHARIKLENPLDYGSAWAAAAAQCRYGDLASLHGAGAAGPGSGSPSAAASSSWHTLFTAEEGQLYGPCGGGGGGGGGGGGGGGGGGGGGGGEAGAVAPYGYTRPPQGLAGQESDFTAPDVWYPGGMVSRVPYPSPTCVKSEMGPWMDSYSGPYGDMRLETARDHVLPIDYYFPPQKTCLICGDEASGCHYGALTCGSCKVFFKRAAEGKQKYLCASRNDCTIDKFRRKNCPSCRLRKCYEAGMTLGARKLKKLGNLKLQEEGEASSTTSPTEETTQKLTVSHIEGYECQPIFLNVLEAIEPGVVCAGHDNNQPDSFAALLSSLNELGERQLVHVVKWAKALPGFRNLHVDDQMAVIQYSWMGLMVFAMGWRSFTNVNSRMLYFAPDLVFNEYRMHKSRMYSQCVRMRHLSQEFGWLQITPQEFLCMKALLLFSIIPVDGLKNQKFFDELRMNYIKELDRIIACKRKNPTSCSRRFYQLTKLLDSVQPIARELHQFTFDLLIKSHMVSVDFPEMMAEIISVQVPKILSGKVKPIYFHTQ
row,SMILES,Potency
1,COc1cc(C(=O)OCCCN2CCCN(CCCOC(=O)c3cc(OC)c(OC)c(OC)c3)CC2)cc(OC)c1OC,inactive
2,COC(=O)C1=C(C)NC(COC(N)=O)=C(C(=O)OC(C)C)C1c1cccc(Cl)c1Cl (centres undefined),10.7 µM (active)
3,OC(CN1CCC(Cc2ccc(F)cc2)CC1)c1ccc(Cl)cc1 (centres undefined),inactive
4,c1ccc(-c2ccccn2)nc1,inactive
5,O=[N+]([O-])c1ccc(NCCO)c(OCCO)c1,inactive
6,Cc1cc(N)c2cc(NC(=O)Nc3ccc4nc(C)cc(N)c4c3)ccc2n1,inactive
7,CN1CCC(=C2c3ccccc3Sc3ccccc32)CC1,inactive
8,Nc1cccc([N+](=O)[O-])c1,inactive
9,C=C1C(=C/C=C2\CCC[C@]3(C)[C@@H]([C@H](C)/C=C/[C@@H](O)C4CC4)CC[C@@H]23)C[C@@H](O)C[C@@H]1O,inactive

# Target: Androgen receptor (Homo sapiens) (UniProt P10275)
# Assay: qHTS assay to identify small molecule agonists of the androgen receptor (AR) signaling pathway using the MDA cell line (AID 743040; also: nearly all actives have a fitted effect of over 20% in size)
# Conditions: MDA-kb2 AR-luc cells, MMTV luciferase, 16 h; series mostly up to 70.3 µM
# In short: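 MDA-kb2 breast carcinoma cells stably carrying an MMTV-driven luciferase reporter (AR- and GR-responsive) were seeded and held 5 h at 37C, 0% CO2, then exposed to compounds in DMSO for 16 h. Luminescence was read 30 min after ONE-Glo addition.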
row,SMILES,Potency
1,COc1cc(C(=O)OCCCN2CCCN(CCCOC(=O)c3cc(OC)c(OC)c(OC)c3)CC2)cc(OC)c1OC,inactive
2,COC(=O)C1=C(C)NC(COC(N)=O)=C(C(=O)OC(C)C)C1c1cccc(Cl)c1Cl (centres undefined),inactive
3,OC(CN1CCC(Cc2ccc(F)cc2)CC1)c1ccc(Cl)cc1 (centres undefined),inactive
4,c1ccc(-c2ccccn2)nc1,inactive
5,O=S(c1cc(Cl)cc(Cl)c1O)c1cc(Cl)cc(Cl)c1O,inactive
6,O=[N+]([O-])c1ccc(NCCO)c(OCCO)c1,inactive
7,CCC(=O)O[C@]1(C(=O)CCl)[C@@H](C)C[C@H]2[C@@H]3CCC4=CC(=O)C=C[C@]4(C)[C@@]3(F)[C@@H](O)C[C@@]21C,0.0019 µM (active)
8,Cc1cc(N)c2cc(NC(=O)Nc3ccc4nc(C)cc(N)c4c3)ccc2n1,inactive
9,CCCCC(=O)OCC(=O)[C@H]1[C@H](C)C[C@H]2[C@@H]3C[C@H](F)C4=CC(=O)C=C[C@]4(C)[C@@]3(F)[C@@H](O)C[C@@]21C,0.0047 µM (active)
10,O=C(O)C1(C(=O)Nc2ccc(Cl)cc2Cl)CC1,inactive
11,O=C(c1ccc(F)cc1)C1CCN(CCn2c(=S)[nH]c3ccccc3c2=O)CC1,inactive
12,CN1CCC(=C2c3ccccc3Sc3ccccc32)CC1,inactive
13,Nc1cccc([N+](=O)[O-])c1,inactive
14,CC(=O)OC[C@H]1O[C@@H](n2ncc(=O)[nH]c2=O)[C@H](OC(C)=O)[C@@H]1OC(C)=O,inactive
15,C=C1C(=C/C=C2\CCC[C@]3(C)[C@@H]([C@H](C)/C=C/[C@@H](O)C4CC4)CC[C@@H]23)C[C@@H](O)C[C@@H]1O,inactive

# System: not listed separately
# Assay: qHTS assay to identify small molecule antagonists of the androgen receptor (AR) signaling pathway using the MDA cell line - cell viability counter screen (AID 743041; also: nearly all actives have a fitted effect of over 45% in size)
# Conditions: MDA-kb2 viability, CellTiter-Fluor, 16 h, cells co-treated with R1881 androgen agonist; series mostly up to 70.3 µM
# In short: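 MDA-kb2 AR-luc human breast carcinoma cells (MMTV-luciferase, AR/GR responsive) were treated with compounds plus R1881 agonist for 16 h at 37 °C. Viability was read as CellTiter-Fluor fluorescence in the same wells as the reporter assay.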
row,SMILES,Potency
1,CCCCCCCCCCCCCCCCCCOS(=O)(=O)O,inactive
2,COc1cc(C(=O)OCCCN2CCCN(CCCOC(=O)c3cc(OC)c(OC)c(OC)c3)CC2)cc(OC)c1OC,inactive
3,C1CCCNCCC1,inactive
4,COC(=O)C1=C(C)NC(COC(N)=O)=C(C(=O)OC(C)C)C1c1cccc(Cl)c1Cl (centres undefined),inactive
5,CC1=CCCC(C)(C)C12CCC(C)O2 (centres undefined),inactive
6,C=C(C)C(=O)OCCO,inactive
7,OC(CN1CCC(Cc2ccc(F)cc2)CC1)c1ccc(Cl)cc1 (centres undefined),inactive
8,c1ccc(-c2ccccn2)nc1,inactive
9,O=S(c1cc(Cl)cc(Cl)c1O)c1cc(Cl)cc(Cl)c1O,inactive
10,O=[N+]([O-])c1ccc(NCCO)c(OCCO)c1,54.5 µM (active)
11,CCC(=O)O[C@]1(C(=O)CCl)[C@@H](C)C[C@H]2[C@@H]3CCC4=CC(=O)C=C[C@]4(C)[C@@]3(F)[C@@H](O)C[C@@]21C,inactive
12,C[N+](C)(C)CCOC(=O)CCC(=O)OCC[N+](C)(C)C,inactive
13,COC(C)OC,inactive
14,CC(=O)c1ccc2c(c1)N(CCCN(C)C)c1ccccc1S2,inactive
15,CN(C)CCN(Cc1ccc(Cl)cc1)c1ccccn1,inactive
16,CCN(CC)CCNc1ccc(CNC=O)c2sc3ccc(OC)cc3c(=O)c12,inactive
17,CCCCCCCCCCCCN1CCCCCC1=O,inactive
18,C#CCN(C)CCCOc1ccc(Cl)cc1Cl,inactive

row,SMILES,Potency
1,CCCCOC(=O)CCCCCCCC(=O)OCCCC,inactive
2,CC(CC=O)c1ccccc1 (centres undefined),inactive
3,CCCCC(=O)OCC(=O)[C@H]1[C@H](C)C[C@H]2[C@@H]3C[C@H](F)C4=CC(=O)C=C[C@]4(C)[C@@]3(F)[C@@H](O)C[C@@]21C,inactive
4,CCN(CC)CCNC(=O)c1cc(Br)c(N)cc1OC,inactive
5,CCCCCCCCCOS(=O)(=O)O,inactive
6,O=C(O)C1(C(=O)Nc2ccc(Cl)cc2Cl)CC1,inactive
7,O=C(c1ccc(F)cc1)C1CCN(CCn2c(=S)[nH]c3ccccc3c2=O)CC1,inactive
8,CCC(C)c1cc(C(C)(C)C)c(O)c(C(C)(C)C)c1 (centres undefined),inactive
9,C=C(C)C(=O)OCCOCC,inactive
10,Nc1cccc(S(=O)(=O)c2cccc(N)c2)c1,inactive
11,CCCCC,inactive
12,CC(=O)[O][Al][O]C(C)=O,inactive
13,Cc1cc(C(=O)O)ccc1[N+](=O)[O-],inactive
14,Nc1cccc([N+](=O)[O-])c1,inactive
15,CCCCCCCCCCCCCCOS(=O)(=O)O,inactive
16,CCCCc1nc2cccnc2n1Cc1ccc(-c2ccccc2-c2nnn[nH]2)cc1,inactive
17,CC(=O)OC[C@H]1O[C@@H](n2ncc(=O)[nH]c2=O)[C@H](OC(C)=O)[C@@H]1OC(C)=O,inactive
